# The list is not random: actives were taken first. Their share in the collection is about 19%.
# HT1080 IDH1KD tx: qHTS for induction of synthetic lethality in tumor cells producing 2HG: qHTS for the HT-1080-IDH1KD cell line; HT-1080 IDH1 knockdown viability, ATP luminescence, 48 h; Potency, µM (titrated, usually from 46.1 µM), without a hit: top-dose activity, negative = toxicity, usual class: cytotoxic; actives 2% (n = 360,000); AID 686971, 2013;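 note: potency is the fitted concentration of half-maximal effect; 0% = DMSO wells and -100% = cell-free medium wells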
#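 After a 2 h attachment period, IDH1KD HT-1080 cells took pin-transferred compound for 48 h at 37 °C; ATP-based luminescence after 10 min room-temperature reagent incubation reported viability.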
# HT1080-NT tox: qHTS for induction of synthetic lethality in tumor cells producing 2HG: qHTS for the HT-1080-NT fibrosarcoma cell line | actives 1.6% (n = 360,000) | Potency, µM (top dose mostly 46.1 µM), without a hit: at the highest dose activity, negative = less viability, actives largely listed as cytotoxic | HT-1080-NT fibrosarcoma viability, CellTiter-Glo ATP luminescence, 48 h;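 note: NT is the 2HG producing partner of a matched IDH1 knockdown line; potency is the fitted concentration of half-maximal effect; 0% = DMSO-treated cells and -100% = media-only wells without cells; nearly all actives have a fitted effect of over 55% in size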
#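 Luminescent CellTiter-Glo readout after 48 hours of compound exposure at 37 degrees C defined viability of HT-1080-NT cells. Activity was normalized to DMSO wells and cell-free media wells; concentration-response curves were fitted and assigned curve classes.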
# TDP1 cell noCPT: qHTS for Inhibitors of human tyrosyl-DNA phosphodiesterase 1 (TDP1): qHTS in cells in absence of CPT. Potency, µM (doses to about 46.2 µM), for the others: top-dose activity change, negative = growth inhibition, most hits filed as inhibitors. DT40 Tdp1-/- hTDP1 cells, no CPT, ATP luminescence, 48 h. actives 15% (n = 420,000); note: potency is the fitted concentration of half-maximal effect; nearly all actives have a fitted effect of over 55% in size
#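 Seeded 400 DT40-hTDP1 cells/well (vehicle DMSO, no 20 nM CPT); pinned compounds; ≥48 hr at 37 °C; CellTiter-Glo luminescence as viability measure.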
# TDP1 cell CPT: qHTS for Inhibitors of human tyrosyl-DNA phosphodiesterase 1 (TDP1): qHTS in cells in presence of CPT | Potency, µM (doses to about 46.2 µM), without a hit: at the top dose activity change, negative = growth inhibition, most hits filed as inhibitors | chicken DT40 Tdp1-/-;hTDP1 cells + 20 nM CPT, ATP luminescence, 48 h | actives 12% (n = 420,000) | AID 686979, 2013; note: potency is the fitted concentration of half-maximal effect; nearly all actives have a fitted effect of over 55% in size
#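 Cell growth measured by CellTiter-Glo luminescence after a minimum 48 h, 37 C compound exposure with 20 nM CPT in Tdp1-knockout DT40 cells stably expressing hTDP1, seeded 400/well; qHTS titration format.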
# IL1B secr inh: qHTS for Inhibitors of Inflammasome Signaling: IL-1-beta AlphaLISA Primary Screen | THP-1 LPS/ATP IL-1B secretion, AlphaLISA, 16 h; active compounds read low | activity change, % at 57.5 µM | actives 4.7% (n = 360,000) | AID 743279, 2014; in the data active = activity change below about -50%; inconclusive = mostly about -30% to -49%
#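 Secreted IL-1B measured by AlphaLISA bead assay after 16 h compound exposure of THP-1 cells; compounds (final up to 57.5 uM) added 1 h before LPS (250 ng/mL) and ATP (1.25 mM) stimulation; lower signal means less secretion.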
# Active calls of the source: *; ? = inconclusive; · = no result shown. Unless noted, calls come from the whole dose curve; as a rule, active = well fitted curve in the direction sought with a large enough effect; inconclusive = small, poorly fitted or top-dose-only effect, or another doubt; inactive = no such curve, though single readings can be large; an effect the other way counts as inactive or inconclusive. Unless noted, % is set by controls: 0 for no effect and ±100 for the full control effect.
SMILES,HT1080 IDH1KD tx,HT1080-NT tox,TDP1 cell noCPT,TDP1 cell CPT,IL1B secr inh
Cc1cccc(-c2ncc(CN3CCN(C4CCCC4)C(CCO)C3)cn2)c1 (configuration not stated),-19.1%,-22.5%,2.3%,8.0%,4.5
O=C(Cc1ccc(Cl)cc1)Nc1cccc(C(=O)Nc2ccccc2C(=O)O)c1,-3.9%,-3.7%,0.6%,18.9%,-3.1
O=C(O)c1ccc2[nH]c3c(c2c1)CCCC3,-7.1%,3.4%,?,-14.1%,-4.2
Cc1nnc(C)c2c(C)n(Cc3ccc4c(c3)OCO4)c(C)c12,-10.4%,-4.4%,16.4µM*,13µM*,-13.2
Cc1cc(C)cc(C(=O)NCC(=O)OC(C)C(=O)N(C)c2ccccc2)c1 (configuration not stated),-0.9%,-1.8%,-16.3%,-4.0%,12.7
COc1ccc(N2C(=O)CSC23C(=O)N(Cc2cccc(C(F)(F)F)c2)c2ccccc23)cc1 (configuration not stated),·,·,14.6µM*,?,·
C=C1C(=O)OC2C1CC/C(C)=C/CCC1(C)OC21 (configuration not stated),·,·,2.91µM*,2.31µM*,·
CSc1nc(Nc2ccc(C)cc2C)cc(-c2ccccc2)n1,·,·,16.4µM*,16.4µM*,·
CCc1ccc(NC(=O)C2CCN(S(=O)(=O)c3ccc4c(c3)CC(C)N4C(C)=O)CC2)cc1 (configuration not stated),-1.4%,-2.8%,10.3µM*,16.4µM*,23.0
O=[N+]([O-])c1cc(C=Nc2ccc3ccccc3c2)ccc1Br,-25.9%,-4.1%,2.91µM*,2.59µM*,-4.3
Cc1ccc2oc(C(=O)N(Cc3sccc3C)C3CCS(=O)(=O)C3)c(C)c2c1 (configuration not stated),·,·,5.17µM*,5.8µM*,·
Cn1c(NCc2cccnc2)nc2cc(-c3cccc(C(=O)NCCO)c3)sc2c1=O,-13.6%,-13.0%,-22.7%,9.2µM*,?
O=c1c(S(=O)(=O)c2ccc(Cl)cc2)cn(Cc2ccccc2F)c2ccc(F)cc12,-3.7%,-19.0%,23.1µM*,?,-11.7
COc1cc(C(=O)N[C@H](C(=O)NC2CCCCCC2)C(C)C)cc(OC)c1OC,-2.5%,2.4%,-25.1%,-8.8%,25.1
COC(=O)c1c(N)n(-c2ccc(OC)c(Cl)c2)c2nc3ccccc3nc12,·,·,-27.2%,?,·
O=S(=O)(O)Oc1ccc(C(c2ccc(OS(=O)(=O)O)cc2)c2ccccn2)cc1,·,·,7.7%,-2.2%,·
Cc1ccc(-c2csc(NC(=O)C[n+]3cc(-c4ccc(C)cc4)n4c3CCC4)n2)cc1,16.4µM*,?,9.2µM*,5.8µM*,-93.5*
COc1ccccc1NC(=O)c1oc2ccccc2c1NC(=O)C1CC1,?,-29.9%,?,?,0.0
Cc1ccc(C(=O)NCC(=O)OCc2nnc(-c3ccc([N+](=O)[O-])cc3)o2)cc1,4.8%,6.3%,-22.2%,-25.7%,23.4
O=C(NCc1ccc(OC(F)(F)F)cc1)c1cccc2c1C(=O)c1ccc(N3CCCC3)cc1S2(=O)=O,-0.9%,?,18.4µM*,-25.2%,20.0
Cc1nc(OCC(=O)c2ccc(Cl)cc2)c(C#N)c2c1COC(C)(C)C2,2.6%,2.3%,?,?,-17.5

# Compound activity from PubChem.
